Our source for the binding signal values is publication PMC7819943, “Rice protein-binding microarrays: a tool to detect cis-acting elements near promoter regions in rice”.

The full ranking holds about 68,000 sequences; the median of “fluorescence intensity (a.u.)” is about 9,100, and the highest 2% start at about 16,000. The entries come from a sample that favours the highest values as a whole.

For this test, the target named is OsWRKY34 (Oryza sativa, UniProt Q0JBA9 1-250). As to the kind of experiment: protein-binding microarray (RPBM); PBS, 2% BSA, 51.3 ng/ul salmon testes DNA, 50 uM zinc acetate, 200 nM TF, 25 C, 1 h; high values mean tight binding. The note with it: protein: recombinant; tags: N-terminal polyhistidine and DsRed monomer fusion (pET32a); label: CyDye5-dUTP incorporated in the synthesized complementary strand; 3' TTTTT single-stranded linker to array surface; dsDNA, one strand shown. In a few lines: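 Transcription factors were each fused at the N-terminus to a polyhistidine tag plus DsRed and expressed in E. coli BL21-CodonPlus before Ni–NTA purification. Binding to a double-stranded custom Agilent array was carried out with 200 nM protein at 25 °C for 1 h in PBS, 2% BSA, salmon testes DNA and 50 µM zinc acetate. The binding signal is per-feature fluorescence intensity, in arbitrary units, on an Axon 4000B scanner.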
Chain of OsWRKY34 (Q0JBA9 entry or part of it): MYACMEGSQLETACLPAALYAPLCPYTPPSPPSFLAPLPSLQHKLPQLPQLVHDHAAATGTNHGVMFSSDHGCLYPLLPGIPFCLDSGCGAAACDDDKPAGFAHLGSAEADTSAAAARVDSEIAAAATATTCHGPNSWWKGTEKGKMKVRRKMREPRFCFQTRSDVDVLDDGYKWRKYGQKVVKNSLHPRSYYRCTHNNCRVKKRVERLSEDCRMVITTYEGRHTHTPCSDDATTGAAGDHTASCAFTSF
Consider “TTCGCTCACCTCTCGATCGATCGACCTGCCAACATCAACACGGAGTCACCTAGTGCAG”, for which the binding signal is 10400 fluorescence intensity (a.u.).
Then “GGTGGTCTTCTTTTTTTGCGGTGGAGTTGGATTTGGGTTGCGGAGTCACCTAGTGCAG”, with 13000 fluorescence intensity (a.u.).
Turning to “AATGTTAACGGTGCATGTGGTTGGTTGATTTGATTAGTGACGGAGTCACCTAGTGCAG”, the binding signal is 15300 fluorescence intensity (a.u.).
Regarding “GAGATGTGTCCATATTTGTAGTATTGGGTGGTATCTATTTCGGAGTCACCTAGTGCAG”, the binding signal was 8550 fluorescence intensity (a.u.).
Then “GATAACATGTTGTAGTCTTCCAGGGGTGGGTGTTAGCTGTCGGAGTCACCTAGTGCAG”, with 16700 fluorescence intensity (a.u.).
On to “GAACTTTTCCTGGATGGTGATCCTTCTTTTGGCCTTCTTTCGGAGTCACCTAGTGCAG”, for which the binding signal was 10500 fluorescence intensity (a.u.).
With “TTCCTGTGTTTTGCAATCCGCTGTTTTACACTTACATTCCCGGAGTCACCTAGTGCAG”, the binding signal is 17300 fluorescence intensity (a.u.).
To “TATCATTATGTCCGAACGGTATACCTTCTTGTATCATTTCCGGAGTCACCTAGTGCAG” belongs 11200 fluorescence intensity (a.u.); to “CATTACCGCCACCTTCGATGCCGCCGCCTGCCGCTACCCGCGGAGTCACCTAGTGCAG”, 8580 fluorescence intensity (a.u.); to “CTGGCTCGCTCTCTCTCTCTCTCTCGTGGTGTGGTGTGGACGGAGTCACCTAGTGCAG”, 9310 fluorescence intensity (a.u.).
Then “AATTTTGATAGATGTGGGATGTGTTGTAATTTGTAAATTTCGGAGTCACCTAGTGCAG”, with 8270 fluorescence intensity (a.u.).
“GGGAGCGGCGGAGGAGGAGGGCGCGGCGGCGGTGGGGTGGCGGAGTCACCTAGTGCAG”: the binding signal is 18100 fluorescence intensity (a.u.).
Then “TGAACACACGCACGCAAACCCTACCTCCATGAGTATCTTCCGGAGTCACCTAGTGCAG”, with 10500 fluorescence intensity (a.u.).
Then “TTTTGTCTACTGCGCCTACCACGCCGTTGTCCACTACCTCCGGAGTCACCTAGTGCAG”, with 10400 fluorescence intensity (a.u.); and “TGTAGTAATTGGGTATCTTCATCATTTGTCCTAAAAAAGTCGGAGTCACCTAGTGCAG”, with 8080 fluorescence intensity (a.u.); and “TCCGTCTGTCTATAGCTACTATTAAAGGAGGGGAGGCTCTCGGAGTCACCTAGTGCAG”, with 8130 fluorescence intensity (a.u.).
On to “GGGGCAAGGAAGGAAGGGGAGGGGAGGGGTTGGGGCGATGCGGAGTCACCTAGTGCAG”, for which the binding signal was 25900 fluorescence intensity (a.u.).
To “TTGAAACTAAACAAGGCATTTAGCTCAAACCCTCATTGACCGGAGTCACCTAGTGCAG” belongs 8470 fluorescence intensity (a.u.); to “GAAGCCATATCATCTTAATTGTTTTTAGCTCTTCTCTCATCGGAGTCACCTAGTGCAG”, 10300 fluorescence intensity (a.u.).
With “TGCAGGCTTCCACCGCCCGCCTGTCATTGTCGCCCACTGCCGGAGTCACCTAGTGCAG”, the binding signal is 8760 fluorescence intensity (a.u.).
On to “CTGCTATGAATTATCGGTTGCTTCCGGTGTTGGGCATTGACGGAGTCACCTAGTGCAG”, for which the binding signal is 12400 fluorescence intensity (a.u.).
Consider “TTCACCACCACCGCCACGGCCTCTGCCTCTCGCTCTCTCTCGGAGTCACCTAGTGCAG”, for which the binding signal was 10200 fluorescence intensity (a.u.).
Then “GGTGGGCCGGGCTTTGCTTTTGCTTTAAACATTTGCGTGGCGGAGTCACCTAGTGCAG”, with 8680 fluorescence intensity (a.u.).
Then “CCCTGGTTTCCGTGTCCAATGTTTGACCGTCCGTCTTATTCGGAGTCACCTAGTGCAG”, with 10200 fluorescence intensity (a.u.); and “TATATATATATATATATATATATATCTGATGCTCTCTTGCCGGAGTCACCTAGTGCAG”, with 31700 fluorescence intensity (a.u.).
As to “TCCTCCTGTCTCTGCCTCTGCTCGGCTAGTCTAGTGTACTCGGAGTCACCTAGTGCAG”, the binding signal was 8810 fluorescence intensity (a.u.).
Consider “GAGGTCCCGTCGCTCCGGCGAGCTCCCGCCATCCGCCTCGCGGAGTCACCTAGTGCAG”, for which the binding signal was 8630 fluorescence intensity (a.u.).
Take “ACACGCCCGCCCGCCGCCTCCACCGTCTCCGCTCGCCGCGCGGAGTCACCTAGTGCAG”: the binding signal was 10500 fluorescence intensity (a.u.).
Then “GTTGGTGTCCATCCGTTTCCGAGCCATTTTCATCCCTAATCGGAGTCACCTAGTGCAG”, with 11600 fluorescence intensity (a.u.).
To “AGTCTGGCTTGCACATCTGCTGTTTACAACACATCAAATTCGGAGTCACCTAGTGCAG” belongs 9810 fluorescence intensity (a.u.); to “CTTTTTATTACCGGTGTTTCGCTTTGGACCACCCTTCAACCGGAGTCACCTAGTGCAG”, 9170 fluorescence intensity (a.u.); to “GGATTGGTTTTGAGATTGTTCTGTCAGATGGGGATTGTTTCGGAGTCACCTAGTGCAG”, 12700 fluorescence intensity (a.u.).
In the case of “GCGGCGGTGGTTAGGGTTTGGGGCTCGTCGGCGTCGGCGACGGAGTCACCTAGTGCAG”, the binding signal was 10900 fluorescence intensity (a.u.).
To “GATAGGGTTAGGGTTAGGGTTTTCCCTGGTCCGCATCTTCCGGAGTCACCTAGTGCAG” belongs 9320 fluorescence intensity (a.u.); to “TACCTGATTTGTGCATATGTTTCTTTCTGTTTTGCCCTTACGGAGTCACCTAGTGCAG”, 8170 fluorescence intensity (a.u.).
In the case of “TTGTGGGAGGAGGGGATGGAATGATGATGACTCTGTTTTTCGGAGTCACCTAGTGCAG”, the binding signal is 8200 fluorescence intensity (a.u.).
To “CGGCGGTGGTCTCCGCCGTTGGATCTGGGCGTTGACTTGTCGGAGTCACCTAGTGCAG” belongs 9160 fluorescence intensity (a.u.).
For the sequence “ATCCCAAAATAATGTGTTCGGGTGGGCGGGCGGGAAATATCGGAGTCACCTAGTGCAG”, the binding signal was 23000 fluorescence intensity (a.u.).
Then “CGACTTGTTGCCTCAAACAATTCCTGGTTATAAAACACCACGGAGTCACCTAGTGCAG”, with 35500 fluorescence intensity (a.u.); and “ATCGAATGGTTGGTTCGGTTTGGTTTTGATTGATCGATATCGGAGTCACCTAGTGCAG”, with 22300 fluorescence intensity (a.u.); and “AGAGGGGAGGGAGGAGGATTATGGTTTTTTTTCTCTAAAACGGAGTCACCTAGTGCAG”, with 16700 fluorescence intensity (a.u.).
Then “TAGAGGGATGGGCTATTAAGTGTTTTATTTGGTTGGGAGACGGAGTCACCTAGTGCAG”, with 15200 fluorescence intensity (a.u.); and “CATGTCACTATACTATTATATCCTATTATATCCTATAATACGGAGTCACCTAGTGCAG”, with 8100 fluorescence intensity (a.u.); and “CTCCGTCGCCACTCACACCCATGGCCTTGACCGCTACTAGCGGAGTCACCTAGTGCAG”, with 9550 fluorescence intensity (a.u.).
Then “ATAAGACGAACGGTTAAAAATGTGCCAAAAAGTCAACGGCCGGAGTCACCTAGTGCAG”, with 9640 fluorescence intensity (a.u.); and “GCGAACTCCGAGCGCGGAGGTTGAGGCGGCGGCGAGCGTGCGGAGTCACCTAGTGCAG”, with 9820 fluorescence intensity (a.u.).
“TAGTCCGTTCTGTTGTCATCTACTACTCTTGTTTGTGTTTCGGAGTCACCTAGTGCAG”: the binding signal is 16100 fluorescence intensity (a.u.).
To “TGTGGGTATGGGGATGATTTTGTACCCGTGATAGGTGTGGCGGAGTCACCTAGTGCAG” belongs 13100 fluorescence intensity (a.u.); to “CGGGTTTGATTTGATTTGATTTTGATTTTGATTTGCTTCTCGGAGTCACCTAGTGCAG”, 8190 fluorescence intensity (a.u.).
Then “CGGGGTTTCACTTGGTTTTAATTGTTCCTGTGCTGCGTCGCGGAGTCACCTAGTGCAG”, with 18700 fluorescence intensity (a.u.); and “GCTATCGCCGGTTTCGTCATCAATAATCTTCTCTGCCTCTCGGAGTCACCTAGTGCAG”, with 8820 fluorescence intensity (a.u.); and “CTCGCTAGCCCTCTGAACCTTGCAGTTTGTTGTTTGCACCCGGAGTCACCTAGTGCAG”, with 13600 fluorescence intensity (a.u.).
Take “GGGTTGGTTCCTGCCTCTCGAGTCTCAGCAAGTGTGTCACCGGAGTCACCTAGTGCAG”: the binding signal was 11500 fluorescence intensity (a.u.).
To “TTCTTCTTTTCTTTTTTTTTTGTTTTCTTCTCATTCTTCTCGGAGTCACCTAGTGCAG” belongs 10100 fluorescence intensity (a.u.).
To “AATTCCTGGCTACGCCACTGCTGCTCTATATATCAAGCCGCGGAGTCACCTAGTGCAG” belongs 8080 fluorescence intensity (a.u.).
With “TTTTTCTTTTCTTTTTTGCTTTTGAATTGTGGGGTTGTAACGGAGTCACCTAGTGCAG”, the binding signal was 8790 fluorescence intensity (a.u.).
Regarding “AATAATAAGAACGGTCAAACATATGCTAAAAAGTCAACGGCGGAGTCACCTAGTGCAG”, the binding signal is 11500 fluorescence intensity (a.u.).
As for “CATCCGTTTCAAAATGTTTGACACCGTTGACTTTTTAGCACGGAGTCACCTAGTGCAG”, the binding signal is 26200 fluorescence intensity (a.u.).
Then “GTGGGTGGGTTTGGAGTTTGGACTGTTTAGGGCCTTTTGACGGAGTCACCTAGTGCAG”, with 23300 fluorescence intensity (a.u.).
